# Values of other authors as cited in PubChem BioAssay AID977611.
# Screen size: about 3,900 compounds; about 3,900 (100%) were called active. The limit is not given here; nearly all actives have Kd up to about 4200 µM. So high a share suggests a set chosen from earlier hits. This is one part of the list. Where a SMILES comes first, the peptide text is derived from it. Square brackets hold non-standard residues; d marks the D form. Residues, ends and D or L forms follow the SMILES beside them. Bridges are numbered along the chain shown (N, C = ends). Peptide text beside a SMILES is read from it. [ ]: non-standard residue; d: D form. Orn(CH(NH2)2) = NC(N)NCCC[C@H](N)C(=O)O
# Test: PubChem AID 977611
# Conditions: PDB protein-ligand complexes, literature Kd
molecule,measurement,setting,value
CC(C)C[C@H](NC(=O)[C@H](CO)NC(=O)[C@H](CCCCN)NC(=O)[C@H](CCCCN)NC(=O)[C@H](CC(C)C)NC(=O)[C@H](CO[P+](O)(O)O)NC(=O)[C@H](CCCCN)NC(=O)[C@@H](NC(=O)[C@H](CCCN=C(N)N)NC(=O)[C@H](CO)NC(=O)[C@H](C)N)C(C)C)C(=O)N[C@@H](CCCN=C(N)N)C(=O)N[C@@H](CCC(N)=O)C(=O)N[C@@H](CO)C(=O)N[C@@H](Cc1ccccc1)C(=O)O,Kd,"protein: Disks large homolog 4, Dlg GK, PDB entry 3wp0",10.2 µM (active)
CSCC[C@H](NC(=O)[C@H](CCCN=C(N)N)NC(=O)[C@H](CCCN=C(N)N)NC(=O)[C@H](Cc1ccccc1)NC(=O)[C@H](CO[P+](O)(O)O)NC(=O)[C@H](CCC(N)=O)NC(=O)[C@H](CCCN=C(N)N)NC(=O)[C@H](CC(C)C)NC(=O)[C@H](CO)NC(=O)[C@H](CCCCN)NC(=O)[C@@H](N)CCCCN)C(=O)N[C@@H](C)C(=O)O,Kd,"protein: Disks large homolog 4, Dlg GK, PDB entry 3wp1",14.1 µM (active)
H-AIIGLMVGGVV-OH,Kd,"protein: ponezumab Fab, PDB entry 3u0t",0.0003 µM (active)
CC[C@H](C)[C@H](NC(=O)[C@@H](N)CC(=O)O)C(=O)N[C@@H](CC(=O)O)C(=O)N[C@H](C(=O)N[C@@H](CCSC)C(=O)NCC(=O)N[C@@H](CC(C)C)C(=O)O)C(C)C (H-DIDVMGL-OH),Kd,"protein: Rhodopsin, PDB entry 4pxf",800 µM (active)
CC(C)C[C@H](NC(=O)[C@@H]1CCCN1C(=O)[C@H](CCCNC(N)N)NC(=O)[C@@H]1CCCN1C(=O)[C@@H]1CCCN1)C(=O)N1CCC[C@H]1C(=O)N[C@H](C(=O)N[C@@H](C)C(=O)N1CCC[C@H]1C(=O)NCC(=O)N[C@@H](CO)C(=O)N[C@@H](CO)C(=O)N[C@@H](CCCCN)C(=O)N[C@H](C(=O)O)[C@@H](C)O)C(C)C (H-PP[Orn(CH(NH2)2)]PLPVAPGSSKT-OH),Kd,"protein: Fny(SH3 domain, 82 - 148), PDB entry 1azg",16 µM (active)
CC(C)C[C@H](NC(=O)[C@@H](NC(=O)[C@@H]1CCCN1C(=O)[C@@H]1CCCN1C(=O)[C@@H]1CCCN1)[C@@H](C)O)C(=O)N1CCC[C@H]1C(=O)N[C@@H](CCCCN)C(=O)N1CCC[C@H]1C(=O)N[C@@H](C)C(=O)N[C@@H](C)C(=O)N1CCC[C@H]1C(=O)O (H-PPPTLPKPAAP-OH),Kd,"protein: Nebulette, PDB entry 4f14",12.9 µM (active)
CC(C)C[C@@H](C=O)NC(=O)[C@H](CC(C)C)NC(=O)[C@@H]1CCCN1C(=O)[C@H](CCCCN)NC(=O)[C@@H]1CCCN1C(=O)[C@H](C)NC(=O)[C@@H](NC(=O)[C@@H]1CCCN1C(=O)[C@H](CCCNC(N)N)NC(=O)[C@@H]1CCCN1C(=O)[C@@H]1CCCN1C(=O)[C@@H]1CCCN1)[C@@H](C)O (H-PPP[Orn(CH(NH2)2)]PTAPKPLL-aldehyde),Kd,"protein: Mona/GadsSH3C, PDB entry 2w10",0.17 µM (active)
H-PPPLPP-OH,Kd,"protein: WW domain of Formin-binding protein 11(FBP11), PDB entry 1ywi",371 µM (active)
O=C(O)[C@@H]1CCCN1C(=O)[C@@H]1CCCN1C(=O)[C@@H]1CCCN1C(=O)[C@@H]1CCCN1C(=O)[C@@H]1CCCN1C(=O)[C@@H]1CCCN1C(=O)[C@@H]1CCCN1C(=O)[C@@H]1CCCN1C(=O)[C@@H]1CCCN1 (H-PPPPPPPPP-OH),Kd,"protein: PROLYL 4-HYDROXYLASE SUBUNIT ALPHA-1, PDB entry 4btb",9.8 µM (active)
O=C(O)CNC(=O)[C@@H]1CCCN1C(=O)[C@@H]1CCCN1C(=O)CNC(=O)[C@@H]1CCCN1C(=O)[C@@H]1CCCN1C(=O)CNC(=O)[C@@H]1CCCN1C(=O)[C@@H]1CCCN1 (H-PPGPPGPPG-OH),Kd,"protein: PROLYL 4-HYDROXYLASE SUBUNIT ALPHA-1, PDB entry 4bt9",144 µM (active)
COC(=O)c1cccc2[nH]ccc12,Kd,"protein: DNA REPAIR AND RECOMBINATION PROTEIN RADA, PDB entry 4b35",1300 µM (active)
CC1C(=O)OC2=C1C=COC2 (stereo unspecified),Kd,"protein: Hydrolase, alpha/beta fold family protein, PDB entry 4jym",9.05 µM (active)
C=C(C)/C=C/[C@H]1[C@@H](C)CCCC1(C)C,Kd,"protein: Cellular Retinal Binding Protein, PDB entry 4ciz",0.051 µM (active)
CC(C)C(=O)C[N+]1=C2N=C(N3CCOC[C@H]3C)CC(=O)N2CC[C@H]1C(F)(F)F,Kd,"protein: PHOSPHATIDYLINOSITOL 3-KINASE CATALYTIC SUBUNIT TYPE 3 Vsp34, PDB entry 4uwl",0.0027 µM (active)
Cn1cnc2nc(N)[nH]c(=O)c21,Kd,"protein: rRNA N-glycosidase, PDB entry 4i47",0.12 µM (active)
NCC(=O)NCC(=O)NCC(=O)N[C@@H](CO[P+](O)(O)O)C(=O)NCC(=O)NCC(=O)NCC(=O)O,Kd,"protein: 14-3-3 protein, PDB entry 1a37",0.12 µM (active)
OC[C@H]1O[C@@H](Sc2ccc3ccccc3c2)[C@H](O)[C@@H](O)[C@H]1O,Kd,"protein: PA-I GALACTOPHILIC LECTIN, PDB entry 4a6s",6.3 µM (active)
CC[C@H](C)[C@@H]1NC(=O)[C@H](Cc2cnc[nH]2)NC(=O)[C@H]([C@@H](C)CC)NC(=O)[C@H](CCCNC(N)N)NC(=O)[C@@H](N)CSSC[C@@H](C(=O)O)NC(=O)[C@H]([C@@H](C)O)NC(=O)[C@H](Cc2ccc(O)cc2)NC(=O)[C@H](Cc2ccccc2)NC(=O)[C@H](C)NC(=O)[C@H](CCCNC(N)N)NC(=O)CNC(=O)[C@@H]2CCCN2C(=O)CNC1=O,Kd,"protein: Fab mAb 447-52D Light Chain, PDB entry 4m1d",0.023 µM (active)
CC[C@H](C)[C@@H]1NC(=O)[C@H](CCCCN)NC(=O)[C@H](Cc2ccccc2)NC(=O)CNC(=O)[C@H](Cc2ccc(O)cc2)NC(=O)[C@H](CC(C)C)NC(=O)[C@H](CCCNC(N)N)NC(=O)[C@@H](NC(=O)CN)CSSC[C@@H](C(=O)NCC(=O)O)NC(=O)CNC(=O)[C@H](Cc2cnc[nH]2)NC1=O (H-GC[Orn(CH(NH2)2)]LYGFKIHGCG-OH; disulfide 2-12),Kd,"protein: Casein kinase II subunit alpha, PDB entry 4ib5",0.56 µM (active)
COc1cc2c(Nc3ccc(NC(=O)c4ccccc4)cc3)ncnc2cc1O,Kd,"protein: Bifunctional protein GlmU, PDB entry 4e1k",0.5 µM (active)
NC(N)NC[C@H]1Cc2ccccc2[C@@H]1NC(=O)C(=O)Nc1ccc(Cl)c(F)c1,Kd,"protein: HIV-1 glycoprotein, PDB entry 4i54",0.11 µM (active)
